Growth data for 13 molecules are collected here from PubChem BioAssay (NCI).

The structures appear in SMILES notation. The panel holds about 83,000 compounds, 20% with a hit somewhere; the sample as a whole holds those more often.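 Cell lines were cultured in 96-well plates, exposed to a single compound concentration, and assessed for percent growth 48 hours later.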 Unmarked numbers belong to inactive results. Calls of active or inactive are those of the source. The calls were made as follows: active = growth percent below 10; inactive = the rest.

Among the test systems are NCI-H23 lung; NCI-H226 lung; NCI-H322M lung; HOP-62 NSCLC; NCI-H460 lung; HOP-92 NSCLC; NCI-H522 lung; A549/ATCC NSCLC; 786-0 renal; COLO 205 colon.
What all share (assay): NCI-60 one-dose screen, 48 h (100 = growth as untreated, 0 = no growth, -100 = all killed)
What all share (details): 10 µM unless noted

As to `c1ccc(CO[C@H]2CO[C@H]3[C@@H]2OC[C@@H]3Oc2ccc(Nc3ncnc4ccsc34)cc2)cc1`, the growth in the assay with NCI-H23 lung was 62.6%; with NCI-H226 lung it was 80.3%; with NCI-H322M lung, 93.1%; with HOP-62 NSCLC, 86.5%; in the assay with NCI-H460 lung it was 84.5%; with HOP-92 NSCLC, 65%. Also, the growth in the assay on NCI-H522 lung is 70.4%; in the assay on A549/ATCC NSCLC, 81.7%; in the assay on 786-0 renal it was 87.2%; with COLO 205 colon, 71.8%.
Consider `c1ccc(-c2nc3sc(-c4ccccc4)cn3n2)cc1`, for which the growth with NCI-H23 lung is 83.5%; in the assay on NCI-H226 lung, 72.2%; with NCI-H322M lung, 88.2%; in the assay on HOP-62 NSCLC it was 66.7%; in the assay on NCI-H460 lung, 93.3%; with HOP-92 NSCLC, 74.4%. The growth is 80.8% in the assay on NCI-H522 lung, 89.6% in the assay with A549/ATCC NSCLC, 105% in the assay on 786-0 renal and 94.5% in the assay with COLO 205 colon.
Turning to `COc1ccc(C2CC(c3ccc(Nc4nc(Nc5ccc(F)cc5)nc(Nc5ccc(Cl)cc5)n4)cc3)=NN2C(C)=O)cc1` (stereo not given), the growth is 91.8% in the assay with NCI-H23 lung; 97.7% with NCI-H226 lung; 123% with NCI-H322M lung; 110% in the assay on HOP-62 NSCLC; 102% in the assay on NCI-H460 lung; 82.8% in the assay with HOP-92 NSCLC. Also, the growth was 58.1% with NCI-H522 lung, 90.2% with A549/ATCC NSCLC, 98.9% in the assay with 786-0 renal and 96.1% in the assay with COLO 205 colon.
In the case of `COc1ccc(-c2[nH]ncc2-c2cc3c(c(OC)c2)OCC(=O)N3)cc1`, the growth is 30% with NCI-H23 lung; 61.8% with NCI-H226 lung; 43% in the assay with NCI-H322M lung; 27.2% with HOP-62 NSCLC; 5.89% (active) with NCI-H460 lung; 63% in the assay with HOP-92 NSCLC. For the same molecule, the growth is -47.2% (active) in the assay with NCI-H522 lung, 35.2% with A549/ATCC NSCLC, 27% in the assay on 786-0 renal and -24.9% (active) in the assay with COLO 205 colon.
Take `C=C1CC[C@H](C(C)C)[C@@H]2[C@H]1[C@H]1CC(=C)[C@@H](O)CC[C@@](C)(O)[C@@H]2O1`: the growth in the assay on NCI-H23 lung was 81.6%; with NCI-H226 lung, 95.2%; in the assay with NCI-H322M lung, 95.4%; in the assay on HOP-62 NSCLC it was 84.3%; in the assay on NCI-H460 lung it was 108%; in the assay with HOP-92 NSCLC it was 86.3%. Also, the growth with NCI-H522 lung is 89.5%; with A549/ATCC NSCLC it was 86.2%; in the assay with 786-0 renal it was 82.6%; in the assay with COLO 205 colon, 117%.
Turning to `COc1ccc([C@H]2c3cc(OC)c(OC)cc3C=C(C=O)C2CO)cc1OC` (stereo not given in full), the growth in the assay with NCI-H23 lung was 62.8%; in the assay on NCI-H226 lung, 80.8%; in the assay with NCI-H322M lung, 97.8%; in the assay with HOP-62 NSCLC, 62.1%; in the assay with NCI-H460 lung, 69.8%; in the assay on HOP-92 NSCLC it was 36.8%. Besides, the growth in the assay with NCI-H522 lung was 32.1%; in the assay on A549/ATCC NSCLC it was 80.6%; in the assay with 786-0 renal, 45.7%; with COLO 205 colon, 45%.
`CN1C(=O)CNC(=O)[C@H](NC(=O)c2nc3ccccc3cc2O)CSSC[C@H]1C(=O)NCCc1nc2ccccc2cc1O`: the growth with NCI-H23 lung is 64.1%; in the assay on NCI-H226 lung, 83.8%; with NCI-H322M lung, 62.9%; with HOP-62 NSCLC it was 82.1%; with NCI-H460 lung, 8.06% (active); in the assay on HOP-92 NSCLC, 128%. The growth in the assay on NCI-H522 lung was 42.9%; in the assay with A549/ATCC NSCLC, 38.8%; with 786-0 renal it was 112%; in the assay with COLO 205 colon it was 1.34% (active).
Turning to `O=S(=O)(NCCCNc1cc(-c2c(-c3cccc(O)c3)nc3sccn23)ccn1)c1cccc2ccccc12`, the growth with NCI-H23 lung is 39.8%; in the assay with NCI-H226 lung, 41.1%; with NCI-H322M lung it was 78.8%; in the assay on HOP-62 NSCLC it was 67.2%; in the assay on NCI-H460 lung, 39.7%; in the assay on HOP-92 NSCLC it was 97.3%. The growth with NCI-H522 lung was 51.2%; in the assay with A549/ATCC NSCLC, 58.9%; in the assay with 786-0 renal, 51.2%; with COLO 205 colon, 35.5%.
On to `CC/C=C\C[C@@H](O)C/C=C1/C(=O)C=C[C@H]1C/C=C\CCCC(=O)OC`, for which the growth with NCI-H23 lung is 22.3%; in the assay on NCI-H226 lung, 8.9% (active); in the assay on NCI-H322M lung it was 12%; in the assay with HOP-62 NSCLC, -31.6% (active); in the assay on NCI-H460 lung, -33.2% (active); in the assay with HOP-92 NSCLC, 22.9%. Further, the growth in the assay with NCI-H522 lung is -67.7% (active); in the assay with A549/ATCC NSCLC, -16.6% (active); in the assay with 786-0 renal, 30.5%; in the assay on COLO 205 colon, -58% (active).
Consider `COc1ccc2c(c1)c(-c1ccc(-c3cn(C)c4ccc(OC)cc34)o1)cn2C`, for which the growth with NCI-H23 lung is 67.3%; in the assay on NCI-H226 lung it was 82.7%; with NCI-H322M lung, 95.1%; in the assay with HOP-62 NSCLC, 93.2%; in the assay with NCI-H460 lung, 56.8%; with HOP-92 NSCLC, 38%. Besides, the growth in the assay on NCI-H522 lung is -19.6% (active); in the assay on A549/ATCC NSCLC, 66.4%; with 786-0 renal, 83.2%; with COLO 205 colon, 16.3%.
Regarding `CCOC(=O)C1=C(N)Oc2c(sc3c(C)cccc23)C1c1ccc(F)cc1` (stereo not given), the growth was 20.1% in the assay with NCI-H23 lung; 9.65% (active) in the assay with NCI-H226 lung; 51.5% in the assay with NCI-H322M lung; 36.2% in the assay on HOP-62 NSCLC; 4.3% (active) in the assay with NCI-H460 lung; 91.7% in the assay with HOP-92 NSCLC. The growth in the assay on NCI-H522 lung was 11.8%; in the assay on A549/ATCC NSCLC, 20.1%; with 786-0 renal, 33.4%; in the assay on COLO 205 colon, -1.13% (active).
In the case of `O=c1c2cc(F)ccc2sc2c(NCCO)nc3ccccc3c12`, the growth in the assay with NCI-H23 lung is 95.6%; in the assay with NCI-H226 lung it was 103%; in the assay on NCI-H322M lung, 99.7%; in the assay on HOP-62 NSCLC, 105%; with NCI-H460 lung, 112%; with HOP-92 NSCLC, 110%. Further, the growth is 91.1% with NCI-H522 lung, 101% in the assay on A549/ATCC NSCLC, 104% in the assay with 786-0 renal and 114% with COLO 205 colon.
As for `Cc1ccc(/C=C(\C#N)n2nc3cccc(F)c3n2)cc1`, the growth in the assay with NCI-H23 lung is 83.7%; in the assay on NCI-H226 lung it was 92.9%; in the assay on NCI-H322M lung, 88.7%; in the assay on HOP-62 NSCLC, 93.9%; in the assay with NCI-H460 lung, 96.3%; with HOP-92 NSCLC, 55.7%. The growth in the assay with NCI-H522 lung was 74.9%; in the assay on A549/ATCC NSCLC it was 97.7%; with 786-0 renal it was 83.7%; in the assay with COLO 205 colon, 122%.
